Assay results: PubChem BioAssay (EPA / NIEHS)
Records with an inconclusive call do not appear. Active and inactive are the calls of the source. Rule for the calls: active = hit-call score of the fitted dose curve at least 0.9, where 1 is the maximum; inconclusive = response in the unintended direction; inactive = score below 0.9.

Key:
[1] = ATG_M_61_XSP1: Attagene TRANS-FACTORIAL Multi-Species (XSP1) HepG2 Assay for M61 Transcription Factor (Internal Marker) (AID 2283797)
Summary of the method: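 HepG2 cells transiently transfected with multiplexed GAL4-driven reporter units, dosed 24 h with 3 nM 6-alpha-fluorotestosterone present. Reporter mRNA quantified by RT-PCR, 6-FAM labelling, HpaI digestion and capillary electrophoresis; internal-marker background control, gain of signal versus DMSO.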

[2] = system: zebrafish Peroxisome Proliferator-activated Receptor gamma (PPARg), gene 557037; assay: ATG_zfPPARg_XSP1: Attagene TRANS-FACTORIAL Multi-Species (XSP1) HepG2 Assay for zebrafish Peroxisome Proliferator-activated Receptor gamma (PPARg) (AID 2283801)
Summary of the method: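 HepG2 cells transiently transfected with GAL4-UAS reporter units including a zebrafish PPARg–GAL4 chimera, dosed 24 h with 3 nM 6-alpha-fluorotestosterone present. Reporter mRNA quantified by RT-PCR, FAM labelling, HpaI digestion and capillary electrophoresis; induction versus DMSO.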

[3] = molecular target: Nuclear receptor subfamily 1 group I member 2 (Mus musculus) (UniProt O54915); assay: ATG_mPXR_XSP1: Attagene TRANS-FACTORIAL Multi-Species (XSP1) HepG2 Assay for mouse Pregnane X Receptor (PXR) (AID 2283803)
Summary of the method: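 Transiently transfected HepG2 cells expressing a receptor-Gal4 chimera drive a GAL4-UAS reporter; 3 nM 6-alpha-fluorotestosterone included. Reporter mRNA read 24 h post-dose by RT-PCR and capillary electrophoresis; gain of signal relative to DMSO.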

[4] = molecular target: human Thyroid hormone Receptor alpha (TRa), THRA (gene 7067) (UniProt P10827); assay: ATG_hTRa_XSP1: Attagene TRANS-FACTORIAL Multi-Species (XSP1) HepG2 Assay for human Thyroid hormone Receptor alpha (TRa) (AID 2283805)
Summary of the method: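 HepG2 cells transiently transfected with GAL4-UAS reporter units expressing chimeric NR-Gal4 proteins, dosed 24 hours with 3 nM 6-alpha-fluorotestosterone present. Reporter mRNA measured by RT-PCR and capillary electrophoresis; gain of signal fitted versus DMSO.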

[5] = molecular target: zebrafish Thyroid Hormone Receptor alpha (TRa), thraa (gene 30670) (UniProt Q98867); assay: ATG_zfTRa_XSP1: Attagene TRANS-FACTORIAL Multi-Species (XSP1) HepG2 Assay for zebrafish Thyroid Hormone Receptor alpha (TRa) (AID 2283807)
Experimental: (§1) ATG_XSP1_multi-species_TRANS is a cell-based, multiplexed assay created by modifying the existing Attagene TRANS-FACTORIAL system to include a panel of nuclear receptors from some or all the following species: human (Homo sapiens), mouse (Mus musculus), frog (Xenopus laevis), zebrafish (Danio rerio), chicken (Gallus gallus), and turtle (Chrysemys picta). The ECOTOX-FACTORIAL format uses HepG2, a human liver cell line, with measurements taken at 24 hours after chemical dosing in a 24-well plate. Xsp1 included 3 nM 6-alpha-fluorotestosterone to partially stimulate the androgen receptor.ATG_zfTRa_XSP1 is one of 29 assay components measured or calculated from the ATG_XSP1_multi-species_TRANS assay. It is designed to make measurements of mRNA induction, a form of inducible reporter, as detected with fluorescence intensity signals by Reverse transcription polymerase chain reaction (RT-PCR) and Capillary electrophoresis technology.The assay endpoint ATG_zfTRa_XSP1 was analyzed in the positive analysis fitting direction relative to DMSO as the negative control and baseline of activity. […] Furthermore, this assay endpoint can be referred to as a primary readout, because this assay has produced multiple assay endpoints where this one serves a reporter gene function. […]

[6] = molecular target: human Thyroid hormone Receptor beta (TRb), THRB (gene 7068) (UniProt P10828); assay: ATG_hTRb_XSP1: Attagene TRANS-FACTORIAL Multi-Species (XSP1) HepG2 Assay for human Thyroid hormone Receptor beta (TRb) (AID 2283808)
Experimental: as §1, with “receptor.ATG_hTRb_XSP1” for “receptor.ATG_zfTRa_XSP1”, “ATG_hTRb_XSP1” for “ATG_zfTRa_XSP1”

[7] = ATG_XTT_Cytotoxicity_XSP1: Cytotoxicity Assessment in the Attagene TRANS-FACTORIAL Multi-Species (XSP1) HepG2 Assay (AID 2283810)
Summary of the method: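 XTT viability readout taken at 24 hours post-dosing in HepG2 liver cells co-treated with 3 nM 6-alpha-fluorotestosterone. Signal loss relative to DMSO controls reflects cytotoxicity.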

Sequence of Nuclear receptor subfamily 1 group I member 2 (Mus musculus) (O54915 whole entry, looked up, the tested form may be a part): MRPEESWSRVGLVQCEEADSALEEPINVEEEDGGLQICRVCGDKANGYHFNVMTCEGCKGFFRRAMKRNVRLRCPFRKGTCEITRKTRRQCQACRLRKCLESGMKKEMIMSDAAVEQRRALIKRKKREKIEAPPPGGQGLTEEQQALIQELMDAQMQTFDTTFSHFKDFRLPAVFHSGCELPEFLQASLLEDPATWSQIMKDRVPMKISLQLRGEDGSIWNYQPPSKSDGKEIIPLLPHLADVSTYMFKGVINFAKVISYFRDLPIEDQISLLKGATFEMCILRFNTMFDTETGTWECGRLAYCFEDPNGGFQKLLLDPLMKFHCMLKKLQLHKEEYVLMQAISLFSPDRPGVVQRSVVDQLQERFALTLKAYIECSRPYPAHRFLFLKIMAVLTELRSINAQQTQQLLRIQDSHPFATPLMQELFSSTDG
Sequence of zebrafish Thyroid Hormone Receptor alpha (TRa), thraa (gene 30670) (Q98867 whole entry, looked up): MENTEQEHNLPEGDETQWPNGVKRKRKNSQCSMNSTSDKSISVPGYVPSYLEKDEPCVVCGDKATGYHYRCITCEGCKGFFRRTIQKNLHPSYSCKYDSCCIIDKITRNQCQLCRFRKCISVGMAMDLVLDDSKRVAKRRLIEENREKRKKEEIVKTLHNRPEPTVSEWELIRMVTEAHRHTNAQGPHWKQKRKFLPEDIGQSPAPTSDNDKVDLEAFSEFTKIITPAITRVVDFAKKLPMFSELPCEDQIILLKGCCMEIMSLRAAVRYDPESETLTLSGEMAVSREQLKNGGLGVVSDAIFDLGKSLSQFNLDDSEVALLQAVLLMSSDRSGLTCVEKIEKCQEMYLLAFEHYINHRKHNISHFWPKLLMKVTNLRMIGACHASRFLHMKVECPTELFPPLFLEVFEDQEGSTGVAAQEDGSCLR
Sequence of human Thyroid hormone Receptor beta (TRb), THRB (gene 7068) (P10828 whole entry, looked up): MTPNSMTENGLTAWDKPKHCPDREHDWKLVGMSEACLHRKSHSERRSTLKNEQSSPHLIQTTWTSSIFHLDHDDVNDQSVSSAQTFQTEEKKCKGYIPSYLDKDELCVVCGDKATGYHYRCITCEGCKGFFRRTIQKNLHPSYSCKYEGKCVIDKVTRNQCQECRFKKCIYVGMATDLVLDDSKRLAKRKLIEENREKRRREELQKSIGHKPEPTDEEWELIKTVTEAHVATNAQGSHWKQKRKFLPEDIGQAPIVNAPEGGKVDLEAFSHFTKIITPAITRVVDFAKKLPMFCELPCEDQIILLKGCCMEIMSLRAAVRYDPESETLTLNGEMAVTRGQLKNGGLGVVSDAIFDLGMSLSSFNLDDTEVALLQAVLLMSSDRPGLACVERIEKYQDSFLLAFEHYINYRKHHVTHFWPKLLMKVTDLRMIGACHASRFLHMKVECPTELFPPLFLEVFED
Sequence of human Thyroid hormone Receptor alpha (TRa), THRA (gene 7067) (P10827 whole entry, looked up, the tested form may be a part): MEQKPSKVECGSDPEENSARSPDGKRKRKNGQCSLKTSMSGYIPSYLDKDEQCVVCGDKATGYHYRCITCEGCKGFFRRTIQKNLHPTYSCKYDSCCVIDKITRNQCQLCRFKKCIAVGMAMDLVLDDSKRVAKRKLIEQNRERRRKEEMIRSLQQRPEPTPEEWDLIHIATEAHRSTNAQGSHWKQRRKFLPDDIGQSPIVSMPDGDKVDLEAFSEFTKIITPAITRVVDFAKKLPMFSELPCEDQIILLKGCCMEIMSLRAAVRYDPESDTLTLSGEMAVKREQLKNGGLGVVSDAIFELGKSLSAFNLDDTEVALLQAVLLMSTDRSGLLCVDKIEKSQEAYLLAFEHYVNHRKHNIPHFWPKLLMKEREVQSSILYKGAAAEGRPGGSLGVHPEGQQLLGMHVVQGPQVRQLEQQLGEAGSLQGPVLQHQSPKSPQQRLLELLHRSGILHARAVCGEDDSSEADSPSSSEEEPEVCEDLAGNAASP

CCCCC(CC)COC(=O)c1ccc(O)cc1 (configuration not stated)
outcome [1]: inactive
outcome [2]: inactive
outcome [3]: inactive
outcome [4]: inactive
outcome [5]: inactive
outcome [6]: inactive
AC50 [7]: 63.8 µM (active)
